Bioassay records (PubChem BioAssay)
The list is not random: actives were taken first. Their share in the collection is about 11%.
SW480 rerep: inducers of DNA re-replication in SW480 colon cancer cells. SW480 DNA re-replication, Hoechst DNA content imaging, 48 h. AID 624297. Potency, µM (top dose mostly 46.1 µM), for the others: at the highest dose re-replication activation, hits mostly activators. 1.8% of 340,000 active; note: potency is the fitted concentration of half-maximal effect; % of control where 0% means no effect; nearly all actives have a fitted effect of over 55% in size
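Cells (250 per well) received 23 nL compound or DMSO by pin tool and were kept 48 hr at 37 C, 5% CO2. Nuclei were then stained with Hoechst for 40 min and scanned for DNA content.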
RORg inh: ROR gamma (mouse) transcription inhibition; AID 2551; Potency, µM (series often up to 53.6 µM), for inactives: at the top dose activity change, negative = inhibition, hits mostly inhibitors; 5.4% of 310,000 active; Drosophila S2 Gal4-RORgamma UAS-luciferase reporter, 20 h; note: potency is the fitted concentration of half-maximal effect; % is set by controls: 0 for no effect and ±100 for the full control effect; nearly all actives have a fitted effect of over 60% in size
Target sequence (P51450 whole entry, looked up, the tested form may be a part): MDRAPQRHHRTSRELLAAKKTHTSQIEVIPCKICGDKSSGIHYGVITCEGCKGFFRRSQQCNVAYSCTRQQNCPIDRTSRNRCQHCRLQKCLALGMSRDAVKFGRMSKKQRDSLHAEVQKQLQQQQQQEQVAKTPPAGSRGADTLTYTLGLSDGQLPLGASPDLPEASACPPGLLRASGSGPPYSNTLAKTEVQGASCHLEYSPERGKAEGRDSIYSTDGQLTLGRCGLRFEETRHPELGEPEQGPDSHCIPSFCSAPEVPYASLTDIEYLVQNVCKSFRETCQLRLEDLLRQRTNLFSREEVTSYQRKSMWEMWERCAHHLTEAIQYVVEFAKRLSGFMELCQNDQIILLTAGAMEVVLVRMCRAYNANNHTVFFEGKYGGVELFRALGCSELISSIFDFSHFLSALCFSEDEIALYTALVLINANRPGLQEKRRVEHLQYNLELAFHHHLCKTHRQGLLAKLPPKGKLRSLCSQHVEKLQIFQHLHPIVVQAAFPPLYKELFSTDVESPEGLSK
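Using a luciferase readout, inhibitors were identified by reduced reporter activity in Drosophila cells coexpressing a copper-inducible Gal4–ROR gamma fusion and UAS-driven Photinus luciferase, incubated 20 hr after 700 uM copper sulfate.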
VP16 counter: Gal4-VP16 reporter inhibition counter-screen. AID 2546. 3.5% of 310,000 active. Potency, µM (top dose mostly 53.6 µM), inactives show at the highest dose activity, negative = inhibition, usual class: inhibitors. Drosophila S2 Gal4-VP16 UAS-luciferase, luminescence, 20 h;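 note: Gal4-VP16 expression switched on by copper sulfate through the metallothionein promoter; potency is the fitted concentration of half-maximal effect; % is set by controls: 0 for no effect and ±100 for the full control effect; nearly all actives have a fitted effect of over 50% in size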
MCF10A rereplic: DNA re-replication induction in MCF 10a cells. 2.9% of 350,000 active. MCF 10A DNA re-replication, Hoechst nuclear intensity, 48 h. AID 624296. Potency, µM (titrated, usually from 46.1 µM), inactives show at the top dose activity, positive = re-replication, most hits filed as activators; note: potency is the fitted concentration of half-maximal effect; % of control where 0% means no effect; nearly all actives have a fitted effect of over 50% in size
IL1B secr inh: blocks inflammasome-driven IL-1 beta release; activity change, % at 57.5 µM; 4.7% of 360,000 active; AID 743279; THP-1 LPS/ATP IL-1B secretion, AlphaLISA, 16 h; active compounds read low; in the data active = activity change below about -50%; inconclusive = mostly about -30% to -49%; note: % is set by controls: 0 for no effect and ±100 for the full control effect
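THP-1 cells pretreated 1 hr with compounds (up to 57.5 uM final), then stimulated with LPS (250 ng/mL final) plus ATP (1.25 mM final); secreted IL-1B measured by AlphaLISA after 16 hr, decreased signal indicating inhibition.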
Starred values were filed as active, the others as inactive; ? = inconclusive; · = no result shown; [ ] = dose if it differs, or a comment. Unless noted, calls come from the whole dose curve; as a rule, active = well fitted curve in the direction sought with a large enough effect; inconclusive = small, poorly fitted or top-dose-only effect, or another doubt; inactive = no such curve, though single readings can be large; an effect the other way counts as inactive or inconclusive.

SMILES	SW480 rerep	RORg inh	VP16 counter	MCF10A rereplic	IL1B secr inh
COc1cccc(C(=O)NC2CCN(C(=O)N3c4ccccc4Sc4ccccc43)CC2)c1	4%	?	?	-1%	-57*
CC(C)CO/N=C1/C[C@@H](O)[C@@H](O)[C@@H]2[C@@H]3C(=O)N(Cc4ccccc4)C(=O)[C@H]3CC[C@@H]12	·	-16%[10 µM]	-1%[10 µM]	·	·
COC(=O)c1ccc(-n2c(C)cc(C(=O)CCl)c2C)cc1	?	11µM*	-93%	12µM*	-99*
Clc1nc(Nc2ccccc2)nc(Nc2ccccc2)n1	-2%	-28%	?	17%	-100*
O=C(Nc1ccccc1C(F)(F)F)c1ccc(CN2CCC(Cc3ccccc3)CC2)cc1	?	29%	-3%	22%	-52*
CCOC(=O)c1[nH]cnc1C(=O)Nc1ccc([N+](=O)[O-])cc1	5%	0%	-12%	?	9
CN(Cc1nccs1)C(=O)c1cc(COc2cccc3cnccc23)on1	-2%	-34%	13µM*	?	-15
C/C(N)=C(/C#N)C(=O)CN1C(=O)NC(Cc2c[nH]c3ccccc23)C1=O (stereo not given)	-10%	5%	15%	-8%	27
Cc1ccc(C2(CC(=O)Nc3nccs3)CCOC(C(C)C)C2)cc1 (stereo not given)	-155%	-88%	?	-82%	0
O=C(Nc1cccc(-c2csc(Nc3ccc(Cl)cc3)n2)c1)c1cccc(C(F)(F)F)c1	-2%	?	-6%	4.1µM*	?
CCCCNC(=O)C[C@@H]1C[C@@]2(C(=O)OCC)CCC=C2N(Cc2ccc3c(c2)OCO3)C1=O	·	·	·	·	2
CC(SC1=NCCS1)C(=O)Nc1nnc(-c2ccc(Br)cc2)s1 (stereo not given)	7%	8.9µM*	10µM*	28%	-20
CC(C)(C)c1cc(Cl)c(O)c(NC(=S)NC(=O)c2cccnc2)c1	-16%	0.16µM*	0.89µM*	15µM*	9
COc1ccc(CNC(=S)N/N=C(\C)c2ccc(OC)cc2)cc1	-1%	6.3µM*	5µM*	-8%	31
COc1ccc(C(=O)NCc2n[nH]c(=S)n2-c2ccccc2)cc1OC	-4%	-34%	-5%	?	-1
O=C(Nc1ccc2ccccc2c1)c1onc2c1CCCC2	10%	14µM*	?	?	-4
CC1(C)Cc2c(sc(NC(=O)c3ccc(C(=O)c4ccccc4)cc3)c2C(N)=O)C(C)(C)N1	21µM*	?	13µM*	23µM*	-102*
O=C(c1cc2ccccc2o1)N1CCN(C/C=C/c2ccccc2)CC1	2%	12%	-7%	5%	-55*
COc1ccccc1/C=C/C(=O)c1c2c(c(C)[nH]c1=O)CCCC2	?	5.6µM*	4.5µM*	?	-101*
COc1cc(NC(=O)[C@H]2O[C@@H](n3ccc(N)nc3=O)[C@H](O)[C@@H]2O)cc(OC)c1OC	·	·	·	·	-18
S=c1[nH]nc(-c2ccc(Br)cc2)n1-c1ccc2c(c1)OCCO2	-7%	0.4µM*	-29%	0%	44
Cc1csc(NC(=O)c2ccc3nc[nH]c3c2)n1	-96%	?	?	-28%	-12
COc1cc(C(C[N+](=O)[O-])c2c(-c3ccccc3)cc3ccccn23)cc(OC)c1OC (stereo not given)	12µM*	?	?	?	?
CC(C)NC(=O)N(C)C[C@H]1Oc2ncc(Br)cc2C(=O)N([C@H](C)CO)C[C@@H]1C	·	·	·	·	9
COc1ccc(/C=N/NC(=O)c2nc(-c3ccccc3)cc(-c3ccccc3)n2)cc1O	5%	41%[10 µM]	-15%	40%	-82*
SMILES	SW480 rerep	RORg inh	VP16 counter	MCF10A rereplic	IL1B secr inh
O=C(N/N=C/c1cccs1)c1cccc2cc[nH]c12	0%	2.8µM*	?	20%	-25
COc1cc(OC)c(OC)cc1/C=N/NC(=O)c1ccc(=O)n(C)c1	2%	-8%	2%	1%	46
N#CCCCC1(CCCC#N)OCCO1	-6%	·	·	-2%	12
COc1ccc(-c2cc(CC3(C(=O)O)CCN(C(=O)OC(C)(C)C)CC3)on2)c(OC)c1	25%	-1%	-2%	1%	30
O=C1NC2(CCCCCC2)N=C1c1ccc(F)cc1	-1%	34%	-9%	10%	-8
CC(=O)c1c(O)cc(=O)oc1-c1ccc(C)cc1	-2%	·	·	4%	31
COc1cc(/C=N\NC(=O)C(C)(C)O)ccc1OC/C=C/c1ccccc1	?	35µM*	?	4%	-9
COc1ccccc1NC(=O)C(=O)N1N=C(C(C)C)CC1(O)C(F)(F)F (stereo not given)	2%	10µM*	?	8.2µM*	8
Cc1ccc(-c2cc(C(=O)N3N=C(C(F)F)CC3(O)C(F)F)c3ccccc3n2)cc1C (stereo not given)	23%	?	?	3%	-71*
COc1ccc(C=C2C(=O)OC(C)(C)OC2=O)cc1OC	2%	29%	0%	4%	-1
CCOc1ccc(-c2c(C(=O)N/N=C/c3ccc(C)s3)nnn2-c2nonc2N)cc1	2%	2.2µM*	2.8µM*	1%	?
CCOC(=O)c1sc(NC(=O)Nc2ccccc2)cc1C	-1%	5µM*	2.5µM*	?	-117*
COc1c(Cl)cc(C(=O)NN)cc1Cl	13µM*	?	?	?	86
Cc1ccc(CNC(=O)C2CCC(=O)N(CC3CCCCC3)C2)o1 (stereo not given)	-15%	-12%	9%	-19%	-1
O=C(NCCCN1CCCC1=O)c1cc2nc(-c3ccco3)cc(C(F)(F)F)n2n1	-10%	-6%	-4%	15%	-7
COc1cccc(NC(=O)N2CCc3nc(Nc4cc(Cl)cc(Cl)c4)ncc3C2)c1	·	·	·	·	-54*
COc1ccc(-c2csc(NC(=O)c3ccc(OCC(=O)N4CCOCC4)c(OC)c3)n2)cc1OC	-2%	0%	-10%	?	-94*
COc1ccc(C(C(=O)c2ccccc2)c2ccccc2)cc1 (stereo not given)	·	·	·	·	-6
C=CCn1c(=S)[nH]c2cc(C(=O)Nc3ccc(OC)c(OC)c3)ccc2c1=O	-4%	?	-2%	3%	5
COc1cc(/C=C2/SC(=O)NC2=O)ccc1OC(=O)c1ccco1	0%	36%	-6%	?	-22
Cc1c(Cl)cccc1NC(=S)NC1CC1	-2%	10µM*	?	10%	5
CCOc1cc(/C=C/C(=O)Nc2ccc(C(=O)NCCN(CC)CC)cc2)ccc1OCC(C)C	-84%	?	?	?	-70*
O=S1(=O)CC(N2CC=CC2)CN1Cc1ccccc1 (stereo not given)	·	·	·	·	2
CC(C)(C)C(=O)NC(=S)NNC(=O)c1ccc(-c2ccccc2)cc1	?	?	16µM*	?	142
CCOC(=O)CN1C(=O)C(O)(CC(=O)c2ccco2)c2ccccc21 (stereo not given)	12%	13%	-4%	?	10
O=C(c1ccc([N+](=O)[O-])cc1[N+](=O)[O-])N1CCc2ccccc21	5%	?	-21%	-6%	49
